# High-throughput results: PubChem BioAssay, several laboratories
# Compounds with a hit are over-represented: about 1.8% of the library has one in this group of screens.
# TLR4-MyD88 BLA = TLR4-MyD88 interaction inhibition in cells; O00206+Q99836; HeLa CL3-4 TLR4/MyD88 BLA complementation, FRET ratio; inhibition, % at 8.4 µM; 200,000 compounds, 0.18% hits; in the data active = inhibition above about 25%;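 note: 0% = vehicle and 100% = reference inhibitor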
# TLR9-MyD88 block = inhibitors of human TLR9-MyD88 binding | 340,000 compounds, 0.21% hits | inhibition, % at 4.98 µM | AID 504734 | CHO BLA complementation TLR9-MyD88, CCF4 FRET ratio;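 active = inhibition above the mean over all tested compounds plus 3 SD, cut at about 21% in these data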;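 note: 0% = DMSO only wells and 100% = clavulanate BLA inhibitor control wells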
# NOD2-RIPK2 inh = blocks binding of human NOD2 to RIPK2; O43353; CHO BLA complementation NOD2-RIPK2, CCF4 ratio; inhibition, % at 4.98 µM; 360,000 compounds, 0.38% hits; in the data active = inhibition above about 21%;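 note: 0% = vehicle only and 100% = reference blocker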
# HTR2A ag = agonists of mouse serotonin 5-HT2A receptor (HTR2A) | CHO-K1 mHTR2A beta-arrestin complementation, luminescence; percent of 30 µM serotonin response | activation, % at 7.6 µM | 360,000 compounds, 0.66% hits | AID 624169;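 active = activation above a run cutoff, the mean activation of all tested compounds plus 3 SD, cut at about 14% in these data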;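 note: 0% = plate median of compound wells and 100% = 30 µM serotonin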
# LANA-H2B inh = blocks KSHV LANA binding to histone H2A/H2B. cell-free LANA-H2A/H2B peptide, fluorescence polarization. 320,000 compounds, 0.6% hits. inhibition, % (test concentration not listed). Q9QR71. AID 2629; in the data active = inhibition mostly above about 10%, no sharp cut-off; inactive = mostly below about 6.7%
# Rtt109 HAT inh = inhibitors of Candida albicans Rtt109/Vps75 histone acetyltransferase; Q5AAJ8; 330,000 compounds, 0.16% hits; AID 540336; purified Rtt109/Vps75, ThioGlo CoA-SH fluorescence, 4 h; inhibition, % at 34.9 µM;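 active = inhibition of at least 50% in every replicate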
# TLR4-MyD88 conf = confirmation of human TLR4-MyD88 binding inhibitors; inhibition, % at 8.4 µM; shares compounds with TLR4-MyD88 BLA; 350 compounds, 50% hits; AID 941; HeLa CL3-4 BLA complementation, CCF4 FRET ratio;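 active = mean inhibition across three repeat runs above about 25% carried over from the earlier screen, limit read from the data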;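 note: plate controls were DMSO only for no effect and clavulanic acid blocking BLA at full dose for full effect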
# BLA inhibitor ct = beta-lactamase inhibition flagged in TLR4-MyD88 counter-screen | inhibition, % at 8.4 µM | shares compounds with TLR4-MyD88 BLA | 350 compounds, 63% hits | AID 1237 | HeLa BLA reporter, CCF4 FRET ratio;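 active = mean inhibition over three repeats above about 26% taken from the earlier screen, limit read from the data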;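 note: HeLa cells stably expressing beta-lactamase reporter as counterscreen for TLR4-MyD88 inhibitors; 0% = DMSO and 100% = clavulanic acid full inhibition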
# * = called active by the depositor; / = no result given.
SMILES,TLR4-MyD88 BLA,TLR9-MyD88 block,NOD2-RIPK2 inh,HTR2A ag,LANA-H2B inh,Rtt109 HAT inh,TLR4-MyD88 conf,BLA inhibitor ct
O=C(NCc1ccc(F)cc1F)[C@@H]1CCCN1C(=O)[C@@H]1CCCN1C(=O)c1ccc(Cl)cc1,/,/,-3,9,/,/,/,/
N#Cc1ccccc1Cn1cc(/C=N/Nc2ccc([N+](=O)[O-])cn2)c2ccccc21,46*,0,-3,1,0,0,40*,79*
O=C(NC1CC1)c1cc(=S)[nH]c2ccccc12,/,-3,5,-4,1,-7,/,/
COC(=O)CC(NS(=O)(=O)c1cccs1)c1ccc2c(c1)OCO2 (stereo unspecified),/,-1,-2,5,0,18,/,/
CC1=NOC(=O)/C1=C\c1ccc(-c2ccccc2Br)o1,26*,9,0,-2,/,-13,21,-18
Nc1ccccc1C(=O)N1O[C@@H]2C=C[C@H]1CC2,/,-6,-7,1,/,-10,/,/
CC(C)C(N)c1csc(Nc2ccc(C(=O)c3ccccc3)cc2)n1 (stereo unspecified),/,/,3,3,/,/,/,/
O=C(CCl)c1ccc2c(c1)CCN2C(=O)C1CCCCC1,27*,4,-1,6,5,-3,32*,-4
COc1ccc(OC)c(-n2c(-c3cccc(O)c3)n[nH]c2=S)c1,30*,-1,-6,4,1,/,-2,0
COc1cc(/C=C(/C#N)c2nc3ccccc3[nH]2)ccc1OCC(=O)Nc1ccccc1C(C)C,77*,-3,-3,0,0,-9,80*,113*
Cc1ccc(S(=O)(=O)c2nnn3c2nc(NCCCN2CCCC2=O)c2ccccc23)cc1C,/,9,0,-8,5,6,/,/
Nc1nnc(-c2cc3c(ccc4ccccc43)oc2=O)s1,38*,/,/,/,/,/,31*,58*
Cn1nc(C(F)(F)F)c2cc(C(=O)NC3CC3)sc21,3,1,-103,7,-2,5,/,/
Cc1cc(C)cc(OCC(=O)OCCN2C(=O)c3ccccc3C2=O)c1,-2,18,-2,2,3,3,/,/
Cc1ccc(C)c(N2C(=N)S/C(=C\c3ccc(-c4ccccc4C(=O)O)o3)C2=O)c1,26*,2,15,-1,1,-13,6,12
COc1ccc(-c2cc(C(=O)N3CCN(S(=O)(=O)c4ccc(C)cc4)CC3)[nH]n2)cc1,/,-7,-4,2,-2,-7,/,/
c1cc2c(cc1C1CCCCC1)c1c3n2CCN=C3CCC1,27*,4,1,4,-12,27,19,41*
O=c1c2ccccc2sn1-c1ccc(Cl)cc1,/,19,12,10,/,/,/,/
CCNC(=O)C1CCCN(C(=O)c2ccccc2)CC1 (stereo unspecified),/,/,-2,5,/,/,/,/
COC(=O)N/N=C/c1cc(Br)ccc1O,-13,-4,3,-3,-1,-11,/,/
COc1cccc(/C=C/C(=O)c2c(O)cc(C)oc2=O)c1O,26*,-6,2,5,-2,8,-2,0
Cc1ccc(-n2sc3ccccc3c2=O)cc1,8,5,15,6,-4,5,/,/
Cc1ccc(NS(=O)(=O)c2ccc(-c3cnc(C4CC4)o3)cc2)cc1,/,-9,2,-7,0,24,/,/
CCOC(=O)c1c(NC2=NS(=O)(=O)c3ccccc32)sc2c1CCC(C)C2 (stereo unspecified),52*,2,5,-1,-3,3,-1,15
COC(=O)C1=C(C(=O)OC)[C@@H]2N(Cc3ccccc3)c3ccccc3[C@@]23C[C@@H](C(=O)OC)N(C(=O)COCc2ccccc2)C3=N1,/,3,1,1,-3,5,/,/
COc1ccccc1-c1nnc(NC(=O)C(C)C)s1,27*,3,-9,5,1,-4,-9,5
